NadD block – inhibitors of S. aureus NadD, primary screen, biochemical, colorimetric, uHTS; Nicotinate-nucleotide adenylyltransferase NadD (Staphylococcus aureus N315); inhibition, % at 20 µM; 360,000 tested, 0.78% active; purified NadD enzyme, colorimetric absorbance read-out; AID 602399, 2012; in the data active means inhibition above about 26%
NR3A LBD binder – binders of NR3A ligand-binding domain, primary screen, biophysical, differential scanning fluorimetry, uHTS. NR3A LBD differential scanning fluorimetry, Tm shift; 0% = protein alone, 100% = glycine-bound protein. Tm shift relative to glycine control, % at 25 µM. 340,000 tested, 2.5% active. AID 1259313, 2017;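 active means melting temperature shift of at least 10% of the positive control shift, at one fixed dose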
SKN-1 inh – suppressors of acrylamide-induced Pgst-4::GFP reporter in worms, primary screen, SKN-1 inhibitor project, whole organism, uHTS, GFP/RFP fluorescence ratio, strain VP596; C. elegans VP596 Pgst-4::GFP/RFP ratio, 24 h; inhibition, % at 21.8 µM; 360,000 tested, 0.49% active; AID 624304, 2012;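 active means interference check ratio from 0.5 to 1.5 plus GFP to RFP signal ratio inhibition reaching or exceeding a fixed threshold, cut at about 30% in these data, passing the limit was not always enough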
Vif imaging – HIV Vif self-association inhibitors, primary screen, imaging, HEK293T, single point | HEK293T cells, Vif self-association by quenched fluorescence, 24 h | inhibition, % at 7.49 µM | 340,000 tested, 0.35% active | AID 602346, 2012; in the data active means inhibition above about 50%, passing the limit was not always enough
esBAF inh – Bmi1 luciferase reporter increase in mESCs, primary screen, esBAF inhibitor project, mouse ES cells, Bmi1 luciferase knock-in, single point; 350,000 tested, 2% active; 24 h; 100% = twice the neutral-well signal; reporter increase, % at 12.5 µM; in the data active means activation above about 40%;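 further: 0% = median of the plate's neutral control wells and 100% = double that signal; a rise in the Bmi1 reporter signal indicates esBAF inhibition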
SMARCA2 activ – SMARCA2 (BRM) function activators, primary screen, cell-based, luminescence, high throughput. MG213 cells, MMTV-luciferase reporter, dexamethasone, overnight. activation, % at 9.1 µM. 370,000 tested, 1% active. AID 652017, 2013; in the data active means activation above about 7.8%;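 further: 0% = vehicle wells and 100% = reference activator wells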
Active calls of the source: *; / = no result given. The list is not random: actives were taken first. Their share in the collection is about 5.2%.

SMILES | NadD block | NR3A LBD binder | SKN-1 inh | Vif imaging | esBAF inh | SMARCA2 activ
COc1cccc(CNC(=O)C[C@@H]2CC[C@@H](NC(=O)C3CC3)[C@@H](CO)O2)c1 | / | / | / | / | 1 | /
COCC(=O)N1C[C@H](C)[C@@H](OC)CN(C)C(=O)c2ccc(NC(=O)Nc3ccccc3)cc2OC[C@H]1C | / | / | / | / | 8 | /
CCc1ccc(NS(=O)(=O)c2ccc3[nH]cc(C(=O)N4CCCCC4)c(=O)c3c2)cc1 | -2 | -2 | -11 | 20 | / | -3
C(#Cc1ccccc1)Cn1nnc2ccccc21 | 0 | 3 | 20 | / | 60* | -1
CNC(=O)c1cc2ccccc2o1 | -1 | 2 | 6 | -10 | 0 | 1
Cc1nc(CN(C)C(=O)c2cc(COc3c(F)cccc3F)on2)cs1 | -4 | 0 | -16 | -4 | -2 | 1
Cc1cccc(C(=O)NCC(=O)Nc2ccc(S(=O)(=O)Nc3nc(C)cc(C)n3)cc2)c1 | -3 | -4 | -5 | 7 | / | -5
Cc1ccc(NC(=O)N2CCCCCC2)cc1C | -1 | -1 | 1 | 0 | 52* | 4
Cc1noc(C)c1S(=O)(=O)Nc1ccc2c(c1)C(=O)N([C@@H](C)CO)C[C@H](C)[C@@H](CN(C)S(=O)(=O)c1ccc(Cl)cc1)OCCCC[C@H](C)O2 | / | / | / | / | 3 | /
CCCn1cnc2cc(NC(=O)c3cccs3)ccc21 | 3 | 1 | 8 | -3 | 55* | 0
CO[C@@H](CN(C)S(=O)(=O)c1ccc(F)cc1)[C@@H](C)CN(C(=O)Nc1ccccc1F)[C@@H](C)CO | / | / | / | / | 0 | /
COC(=O)c1ccc(COc2ccc3c(C)c(C)c(=O)oc3c2C)o1 | / | 4 | / | 3 | 23* | /
O=C(CC1Nc2ccccc2NC1=O)Nc1ccc2c(c1)OCO2 (centres undefined) | 6 | -10 | 7 | 12 | 47* | 3
C[C@@H]1CN([C@H](C)CO)C(=O)c2cccc(NC(=O)c3cnccn3)c2O[C@H]1CN(C)S(=O)(=O)c1ccc(F)cc1 | / | / | / | / | -4 | /
Cc1ccc2c(c1)N=C(c1ccc(Cl)cc1)CO2 | -1 | -8 | 5 | -7 | 49* | 2
COc1cccc(NC(=O)c2ccc3c(c2)OCCO3)c1 | -4 | 12* | -2 | 3 | -62 | 3
COc1ccccc1-c1noc(-c2cccs2)n1 | -1 | 0 | 19 | / | 55* | 2
COc1ccc(C(=O)CN2C(=O)COc3ccccc32)cc1 | -6 | 1 | 5 | 0 | / | -2
CN(/N=C/c1cc([N+](=O)[O-])ccc1O)c1ccccc1 | 4 | -6 | 3 | 2 | / | -1
Fc1cc(Cl)c(OCc2noc(-c3ccsc3)n2)c(Cl)c1 | -10 | 1 | -15 | -4 | / | 2
O=C(NCCc1c[nH]c2ccccc12)C(=O)Nc1ccccc1 | 0 | -30 | -3 | / | 58* | 3
O=C(NCC[C@@H]1CC[C@@H](NS(=O)(=O)c2ccccc2)[C@H](CO)O1)c1ccccc1F | / | / | / | / | 2 | /
C[C@H]1CN([C@@H](C)CO)C(=O)c2cc(Br)cnc2O[C@H]1CN(C)C(=O)Nc1ccccc1 | / | / | / | / | -4 | /
CSc1ccc(/C=N/NC(=O)CNc2cccc3ccccc23)cc1 | 18 | 19* | 3 | 4 | / | 0
CCN1[C@@H]2c3ccc(C4=CCCCC4)c(=O)n3C[C@@H]2[C@@H](CO)[C@@H]1C(=O)NCc1cccc(OC)c1 | / | / | / | / | 3 | /
SMILES | NadD block | NR3A LBD binder | SKN-1 inh | Vif imaging | esBAF inh | SMARCA2 activ
COCCN1Cc2cc3cc(C)ccc3nc2SC1=Nc1cccc(OC)c1 | 3 | 1 | 4 | 2 | 49* | -2
O=C(C[C@@H]1CC[C@@H](NC(=O)C2CC2)[C@@H](CO)O1)NCCCN1CCOCC1 | / | / | / | / | -3 | /
COc1ccc(NC(=O)CCCNC(=O)c2ccc(Cl)cc2)cc1OC | -5 | 1 | 0 | -4 | -1 | 3
Nc1c(C(=O)Nc2cccc(F)c2)nnn1-c1ccc2c(c1)OCCO2 | -5 | 3 | 15 | 39 | 5 | 4
Cc1ccc(/C=C/C(=O)N2CCc3ccccc3C2)cc1 | -3 | 0 | 11 | 10 | 48* | 5
Nc1nonc1-n1nnc(C(=O)N/N=C/c2cccc(Cl)c2)c1-c1cccs1 | -3 | 27* | 13 | -11 | 3 | -5
CCCNC(=O)C[C@H]1CC[C@H]2[C@@H](COC[C@H](O)CN2C(=O)Nc2ccc3c(c2)OCO3)O1 | / | / | / | / | 14 | /
Cc1ccccc1C(=O)N=c1sccn1C | 6 | 2 | -5 | 5 | / | -1
Oc1cccc(-c2sc3ccccc3c2-c2ccc(OCCN3CCCCC3)cc2)c1 | 8 | / | 12 | / | / | -1
CCN(CC)S(=O)(=O)c1ccc(OC)c(NC(=O)COc2ccc3c(C)cc(=O)oc3c2)c1 | 15 | 11* | 5 | 6 | / | -1
COc1ccc(/C=N/NC(=O)c2cccs2)c2ccccc12 | 1 | 2 | 9 | -4 | 56* | 4
CC(=O)c1ccc(S(=O)(=O)Nc2ccc(-c3cn4c(n3)SCC4)cc2)cc1 | 8 | -10 | 10 | 1 | / | -4
O=C(/C=C/c1cccs1)Nc1sc2c(c1C(=O)O)CCCC2 | 1 | -2 | 20 | 8 | 62* | 0
C[C@H](CO)N1C[C@H](C)[C@H](CN(C)Cc2ccncc2)OCCCC[C@H](C)Oc2ccc(NC(=O)CCC(F)(F)F)cc2C1=O | / | / | / | / | -2 | /
O=[N+]([O-])c1ccc(N=Nc2c(O)[nH]c3ccc(F)cc23)cc1 | 11 | 19* | 5 | -6 | 73* | -1
COc1ccccc1CNC(=O)C[C@H]1CC[C@H]2[C@@H](COc3ccc(NC(=O)Nc4ccc(F)c(F)c4)cc3C(=O)N2C)O1 | / | / | / | / | 15 | /
O=C(Nc1cccc(Cl)c1)c1cc(N=Nc2ccc([N+](=O)[O-])cc2Cl)ccc1O | 50* | 19* | 2 | 3 | -64 | -4
COc1ccc(NC(=O)N[C@@H]2CC[C@H](CCn3cc(-c4ccc(OC)cc4)nn3)O[C@H]2CO)cc1 | / | / | / | / | -4 | /
CCCCCCCC/C=C\CCCCCCCC(=O)NCCO | -12 | 10* | -18 | -1 | -6 | -1
CCN1/C(=C/C=C/c2sc3ccccc3[n+]2CC)Sc2ccccc21 | 6 | -3 | 86 | -36 | -70 | /
O=S(=O)(Nc1ccccn1)c1cccc(S(=O)(=O)c2ccc(Br)cc2)c1 | 4 | 14* | 0 | -9 | -6 | -1
Cc1ccc(C)c(OCc2cc(C(=O)N3CC[C@@H]4CCCC[C@H]4C3)no2)c1 | 7 | 2 | 23 | 0 | 54* | 1
O=[N+]([O-])c1ccc(N2CCCC2)cc1NC(c1ccccc1)c1ccccc1 | 17 | 14* | -1 | 3 | -10 | 1

From PubChem BioAssay
